# Most compounds without a hit are left out; they make up all but 3% or so of the library.
# FadD28 binding: blocks FadD28 binding to the bisubstrate probe | fluorescence polarization | hit rate 0.22% among 360,000 | inhibition, % at 12.5 µM; in the data active means inhibition above about 8.5%, passing the limit was not always enough
# Mtb BioA inh: inhibitors of Mycobacterium tuberculosis BioA enzyme; purified M. tuberculosis BioA enzyme, plate reader; inhibition, % at 9.99 µM; hit rate 0.096% among 360,000; in the data active means inhibition above about 40%
# Mtb FBA inh: inhibitors of M. tuberculosis fructose-bisphosphate aldolase | P9WQA3 | purified M. tuberculosis FBA, fluorescence read-out | inhibition, % at 1 µM | hit rate 2.3% among 360,000 | AID 588726;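 further: 0% = vehicle and 100% = reference inhibitor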
# GDH-TPI counter-1: GDH-TPI coupled enzyme inhibition counter-screen. hit rate 1.2% among 360,000. AID 588335. GDH-TPI coupled enzyme counterscreen, NADH absorbance. inhibition, % at 4.8 µM; in the data active means inhibition above about 30%;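 further: 0% = DMSO wells and 100% = wells lacking the enzyme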
# Rv3671c inh: inhibits the M. tuberculosis serine protease Rv3671c; P9WHR9; inhibition, % at 5.96 µM; hit rate 0.048% among 320,000; AID 2606; in the data active means inhibition above about 38%;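 further: extracellular domain of Rv3671c used as enzyme; 0% = enzyme with DMSO and 100% = no enzyme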
# Target sequence (P9WHR9 whole entry, looked up, the tested form may be a part): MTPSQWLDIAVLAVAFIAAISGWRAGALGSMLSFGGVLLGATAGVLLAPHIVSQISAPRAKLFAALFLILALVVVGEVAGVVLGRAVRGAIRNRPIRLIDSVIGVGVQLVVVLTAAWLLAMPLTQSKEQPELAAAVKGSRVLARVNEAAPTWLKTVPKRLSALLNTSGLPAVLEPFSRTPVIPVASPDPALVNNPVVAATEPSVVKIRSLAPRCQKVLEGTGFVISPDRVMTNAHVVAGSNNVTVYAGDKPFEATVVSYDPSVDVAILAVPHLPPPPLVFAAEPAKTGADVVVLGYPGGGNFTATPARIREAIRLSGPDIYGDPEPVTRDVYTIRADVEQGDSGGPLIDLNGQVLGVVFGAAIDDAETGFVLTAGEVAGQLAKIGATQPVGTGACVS
# Mtb FBA confirm: confirmation of M. tuberculosis fructose-bisphosphate aldolase inhibitors; shares compounds with Mtb FBA inh; purified M. tuberculosis FBA, fluorescence read-out; inhibition, % at 1 µM; hit rate 78% among 5,600;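 further: 0% = vehicle wells and 100% = reference inhibitor wells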
# GDH-TPI counter-2: GDH-TPI inhibition counter-screen for FBA inhibitors; hit rate 81% among 5,600; AID 652141; inhibition, % at 1 µM; GDH-TPI coupled enzyme counterscreen, fluorescence; shares compounds with Mtb FBA inh; in the data active means inhibition above about 10%
# An asterisk follows results filed as active; x = no result given; + = active, no number. Unless noted, no stated cut-off is given here; in the data, active means inhibition above about 27%; inactive means the rest.
SMILES,FadD28 binding,Mtb BioA inh,Mtb FBA inh,GDH-TPI counter-1,Rv3671c inh,Mtb FBA confirm,GDH-TPI counter-2
COCCNC(=O)C[C@@H]1CC[C@@H]2[C@H](COc3ccc(NS(=O)(=O)c4ccc(Cl)cc4)cc3C(=O)N2C)O1,x,0,x,x,x,x,x
C[C@H](NC(=O)C[C@@H]1C[C@@H]2c3cc(NC(=O)CC4CC4)ccc3O[C@@H]2[C@@H](CO)O1)c1ccccc1,x,7,x,x,x,x,x
COCCn1cc(C(=O)NCCCN2CCC(C)CC2)c2c3ccccc3n(C)c2c1=O,-1,-1,28*,12,5,+,+
CCOc1ccc2[nH]c3c(NCCC(C)C)ncnc3c2c1,0,x,49*,0,x,6,-6
CO[C@H]1CN(C)C(=O)c2cc(NC(=O)C3CC3)ccc2OC[C@H](C)N(CCc2ccccc2)C[C@@H]1C,x,2,x,x,x,x,x
N#Cc1c(N)nc2c(c1-c1ccccc1)CCC2,-1,x,61*,11,-2,119*,91*
O=c1cc(C(F)(F)F)c2sc(N3CCCCC3)nc2[nH]1,0,-3,86*,20,1,162*,125*
Cc1coc2c1c(C)cc1oc(=O)c(CC(=O)NCC(=O)O)c(C)c12,-1,1,101*,19,x,141*,94*
Cc1nn(-c2ccccc2)c(=S)n1-c1ccccc1,0,-3,3,2,13,x,x
CCCOC(=O)COc1cc(C)cc2oc(=O)c3c(c12)CCC3,0,-5,13,17,-9,x,x
C[C@H](CO)N1C[C@H](C)[C@H](CN(C)S(=O)(=O)c2ccc(F)cc2)Oc2c(NC(=O)c3ccc(-c4nccs4)cc3)cccc2C1=O,x,2,x,x,x,x,x
COCc1cc(=O)n2[nH]cc(-c3ccsc3)c2n1,-2,0,55*,2,-2,94*,84*
Cc1noc(C)c1NC(=O)Nc1ccc2c(c1)C(=O)N([C@@H](C)CO)C[C@@H](C)[C@@H](CN(C)C(=O)Nc1cccc3ccccc13)O2,x,10,x,x,x,x,x
COc1ccc2c(c1)oc(=O)c1ccccc12,-6,1,88*,5,-2,41*,31*
CCCC#Cc1ccc2c(c1)[C@@H]1[C@@H](CCN1C(=O)CC1CC1)[C@@H](CO)N2C,x,1,x,x,x,x,x
O=C(N[C@H]1C=C[C@H](CC(=O)N2CCOCC2)O[C@@H]1CO)c1ccc2c(c1)OCO2,x,2,x,x,x,x,x
Cc1cc(C(=O)Nc2cccc3c2O[C@H](CN(C)CC2CC2)[C@H](C)CN([C@H](C)CO)C3=O)n(C)n1,x,-3,x,x,x,x,x
CCCN(CCC)CCNC(=O)c1cc2c(=O)n(C)c3ccccc3c2n1C,-4,-1,30*,6,2,10,7
COCCCNC(=O)COC(=O)c1ccc(-c2nc3ccccc3s2)s1,-4,1,79*,24,1,94*,70*
O=S(=O)(Nc1nc2cc3c(cc2nc1Cl)OCCO3)c1ccccc1,-3,x,48*,3,-2,61*,37*
Cc1ccc(CNC(=O)C2CCN(S(=O)(=O)c3c(C)noc3/C=C/N(C)C)CC2)cc1,1,0,-5,23,-17,x,x
Cc1cccc(NC(=O)Cn2c(O)c(N=NC(N)=S)c3ccccc32)c1,1,-6,35*,26,-5,187*,146*
CCc1c(C)c2ccc(OCC(=O)OC)cc2oc1=O,-1,x,70*,17,-5,61*,48*
C[C@@H]1CN([C@H](C)CO)C(=O)c2cc(NS(=O)(=O)c3ccc(F)cc3)ccc2O[C@H]1CN(C)CC1CC1,x,1,x,x,x,x,x
CCCCCn1c(NC(=O)c2ccco2)c(C(=O)OCC)c2nc3ccccc3nc21,1,-1,54*,17,-29,134*,100*
O=C(/C=C/c1cn(-c2ccccc2)nc1-c1cccs1)NCCN1CCOCC1,-13,1,46*,26,-8,143*,87*
COCCNC(=O)/C(C#N)=C/c1c(N2CCN(c3ccc(OC)cc3)CC2)nc2c(C)cccn2c1=O,-2,1,80*,2,-6,73*,58*
